PubChem BioAssay
Calls of active or inactive are those of the source. The rule behind the calls is not given here.

What follows are molecules tested against Pantothenate synthetase (Mycobacterium tuberculosis (strain ATCC 25618 / H37Rv)) (UniProt P9WIL5) (assay: Coupled enzyme confirmation of inhibitors against recombinant Mtb PanC (AID 375;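 note: 0% = full reaction with vehicle and 100% = no enzyme background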)). Details: coupled enzyme assay; at 10 µM, hits give high values.
Chain of Pantothenate synthetase (Mycobacterium tuberculosis (strain ATCC 25618 / H37Rv)) (P9WIL5 whole entry, looked up): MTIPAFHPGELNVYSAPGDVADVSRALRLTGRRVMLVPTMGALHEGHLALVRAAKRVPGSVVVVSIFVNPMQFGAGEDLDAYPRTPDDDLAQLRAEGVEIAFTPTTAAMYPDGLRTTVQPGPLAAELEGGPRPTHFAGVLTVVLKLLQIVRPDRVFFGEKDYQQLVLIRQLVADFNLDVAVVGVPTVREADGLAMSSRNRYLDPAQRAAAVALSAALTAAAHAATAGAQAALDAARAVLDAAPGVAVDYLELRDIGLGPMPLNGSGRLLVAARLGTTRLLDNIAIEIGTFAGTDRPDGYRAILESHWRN
For `O=C(COc1ccccc1Cl)N1CCCC1`, the inhibition was 2% (inactive).
With `CCOC(=O)C1=C(N)OC2=C(C(=O)CC(C)(C)C2)C1c1ccoc1` (centres undefined) the inhibition was 0% (inactive).
For `CC1CN(c2ccc(Oc3ccccc3)cc2)c2nc3c(c(=O)n(CC(N)=O)c(=O)n3C)n2C1` (centres undefined), the inhibition was 3% (inactive).
With `CSCC[C@@H](Nc1nc(-c2ccccc2)nc2c1oc1ccccc12)C(=O)O` the inhibition was 4% (inactive).
With `CCNc1oc(COc2ccccc2F)nc1C#N` the inhibition was 9% (inactive).
For `Cc1nc2cc(NC(=O)N3c4ccccc4CC3C)ccc2o1` (centres undefined), the inhibition was 0% (inactive).
`CN(C1CCCCC1)S(=O)(=O)c1ccc(NC(=O)c2ccco2)cc1` was tested, and the inhibition was 0% (inactive).
In the case of `Cc1ccc(C)c(N2CCN(S(=O)(=O)c3ccc4c(c3)OCCO4)CC2)c1`, the inhibition is reported as 4% (inactive).
With `Cc1cccn2c(=O)c3cc(C#N)c(=O)n(CCCN4CCOCC4)c3nc12` the inhibition was 0% (inactive).
In the case of `COc1ccc(-c2cc(N3CCCC3)n3ncnc3n2)cc1`, the inhibition is reported as 9% (inactive).
For `COc1ccc(C2CC(c3ccc(Cl)cc3)Nc3nc(NC(=O)c4ccco4)nn32)cc1` (centres undefined), the inhibition was 4% (inactive).
`CN1CCCN(C(=O)c2cc(=O)[nH]c3ccccc23)c2nc3ccccc3nc21` was tested, and the inhibition was 0% (inactive).
In the case of `O=C(Nc1ccc2c(c1)OCO2)c1cc2ncc(Br)cn2n1`, the inhibition is reported as 3% (inactive).
With `CC1CCc2nn(CC(=O)NCCN3CCCCC3C)cc2C1` (centres undefined) the inhibition was 0% (inactive).
With `CCCn1c2c(c(O)c(C(=O)Nc3ccc(C)cn3)c1=O)CCCC2` the inhibition was 4% (inactive).
In the case of `c1ccc2c(c1)nc(-c1ccncc1)n1nnnc21`, the inhibition is reported as 11% (inactive).
In the case of `CCOC(=O)C1CCCN(c2cc(=O)n(Cc3ccc(F)cc3)c(=O)[nH]2)C1` (centres undefined), the inhibition is reported as 2% (inactive).
With `CCOC(=O)c1[nH]c(C)c(C(=O)Nc2ccc(Cl)cc2)c1C` the inhibition was 0% (inactive).
With `CCOC(=O)c1ccc(NC(=O)NC(C)C2CCCO2)cc1` (centres undefined) the inhibition was 0% (inactive).
`COc1cc(C)c(-c2cc(C(=O)O)c(C)o2)cc1C(C)C` was tested, and the inhibition was 0% (inactive).
`C=CCOc1nc2c(c(=O)n(C)c(=O)n2C)n1C` was tested, and the inhibition was 0% (inactive).
For `c1ccc2c(Cn3ccnc3)c[nH]c2c1`, the inhibition was 0% (inactive).
For `O=C(Nc1ccc(S(=O)(=O)Nc2ccc(Cl)cc2)cc1)C1CCCO1` (centres undefined), the inhibition was 4% (inactive).
In the case of `Cc1nnc(C)c2c(C)n(-c3ccc(Br)cc3)c(C)c12`, the inhibition is reported as 0% (inactive).
With `O=C(NCc1ccccc1)C1CCN(S(=O)(=O)N2CCCCCC2)CC1` the inhibition was 2% (inactive).
In the case of `Cc1nc(NS(=O)(=O)c2ccccc2)sc1NC(=O)OC(C)C`, the inhibition is reported as 0% (inactive).
For `CCOC(=O)c1cc2oc(C)cc2n1CC(=O)OC1CCCCC1`, the inhibition was 1% (inactive).
In the case of `CC1CCCC(C)N1CCNC(=O)C1CCN(S(=O)(=O)N2CCCCC2)CC1` (centres undefined), the inhibition is reported as 3% (inactive).
In the case of `CCOC(=O)N1CCC(N2CC34C=CC(O3)C(C(=O)O)C4C2=O)CC1` (centres undefined), the inhibition is reported as 0% (inactive).
`Cc1cc(C(C)(C)C)cc(C)c1CC1=NCCN1` was tested, and the inhibition was 0% (inactive).
For `Cc1cccc(Cc2c(C)nc3nc(SCC(=O)NCc4ccco4)nn3c2C)c1`, the inhibition was 2% (inactive).
In the case of `COC(=O)C1=C(C)Nc2nnnn2C1c1ccc(Cl)cc1Cl` (centres undefined), the inhibition is reported as 0% (inactive).
In the case of `c1coc(CN2CN=C(Nc3nc4ccccc4s3)NC2)c1`, the inhibition is reported as 0% (inactive).
With `CCOc1cccc(Oc2ccc(C(F)(F)F)cn2)c1` the inhibition was 0% (inactive).
`O=C(CCCCn1c(=O)c2ccccc2n(Cc2ccc(Cl)cc2)c1=O)NCc1ccco1` was tested, and the inhibition was 0% (inactive).
With `C=COCCNC(=O)Nc1ccc(Cl)c(Cl)c1` the inhibition was 0% (inactive).
`Cc1cc(C)c(OCC(=O)Nc2cccc(O)c2)cc1C` was tested, and the inhibition was 0% (inactive).
For `CCOC(=O)Cc1nn2c(=O)cc(C)nc2s1`, the inhibition was 0% (inactive).
For `O=C(CN1C(=O)c2ccccc2S1(=O)=O)NCc1ccccc1Cl`, the inhibition was 0% (inactive).
